Assay outcomes deposited in PubChem BioAssay by The Scripps Research Institute Molecular Screening Center.
An excerpt weighted towards active compounds, which were near 2.8% of everything screened.
PAFAH1B2 inh: PAFAH1B2 enzyme inhibitors, primary screen, biochemical, fluorescence polarization, human; recombinant PAFAH1B2, FP-rhodamine activity probe; AID 492953, 2010; Platelet-activating factor acetylhydrolase IB subunit alpha2 (Homo sapiens), P68402; inhibition, % at 3.39 µM; 1.2% of 340,000 active;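 active = inhibition above the mean of all tested compounds plus 3 SD, cut at about 24% in these data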
Target sequence (P68402 whole entry, looked up): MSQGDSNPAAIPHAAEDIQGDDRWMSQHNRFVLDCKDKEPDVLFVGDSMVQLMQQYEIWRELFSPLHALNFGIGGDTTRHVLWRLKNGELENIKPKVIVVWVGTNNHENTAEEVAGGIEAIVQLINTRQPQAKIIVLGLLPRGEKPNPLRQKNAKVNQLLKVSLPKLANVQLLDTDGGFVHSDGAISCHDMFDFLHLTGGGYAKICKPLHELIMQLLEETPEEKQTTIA
pPAFAH FP inh: pPAFAH enzyme inhibitors, primary screen, biochemical, fluorescence polarization, human | Platelet-activating factor acetylhydrolase (Homo sapiens), Q13093 | recombinant pPAFAH, FP-rhodamine probe fluorescence polarization | inhibition, % at 3.39 µM | 1.5% of 330,000 active | AID 463082, 2010;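 active = inhibition above the mean inhibition across the screen plus 3 SD, cut at about 25% in these data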;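 also: inhibitors block binding of the rhodamine activity-based probe so polarization drops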
PME-1 primary: PME-1 inhibitors via competitive probe labeling, primary screen, biochemical, fluorescence polarization, FP-Rh probe, HTS | recombinant PME-1 | inhibition, % at 5.9 µM | 0.53% of 320,000 active;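 active = inhibition above the campaign mean of all compounds plus 3 SD, cut at about 26% in these data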;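 also: competitive labeling of PME-1 active site by serine hydrolase directed probe; inhibitors block probe labeling so polarization falls and inhibition rises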
PAFAH1B3 inh: PAFAH1B3 enzyme inhibitors, primary screen, biochemical, fluorescence polarization, human; Platelet-activating factor acetylhydrolase IB subunit alpha1 (Homo sapiens), Q15102; recombinant PAFAH1B3, FP-rhodamine probe; inhibition, % at 3.39 µM; 0.28% of 340,000 active;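 active = inhibition above the screen-wide average of all tested compounds plus 3 SD, cut at about 25% in these data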
Target sequence (Q15102 whole entry, looked up): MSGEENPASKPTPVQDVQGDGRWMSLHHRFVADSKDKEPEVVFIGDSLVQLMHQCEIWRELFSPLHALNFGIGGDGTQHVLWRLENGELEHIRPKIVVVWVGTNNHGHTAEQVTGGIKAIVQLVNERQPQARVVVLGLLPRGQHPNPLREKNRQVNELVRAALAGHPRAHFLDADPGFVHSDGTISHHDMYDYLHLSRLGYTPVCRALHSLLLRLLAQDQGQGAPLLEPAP
PAFAH2 inh: PAFAH2 enzyme inhibitors, primary screen, biochemical, fluorescence polarization, human. AID 492956, 2010. recombinant PAFAH2, FP-rhodamine activity probe. Platelet-activating factor acetylhydrolase 2, cytoplasmic (Homo sapiens), Q99487. inhibition, % at 3.39 µM. 0.99% of 340,000 active;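 active = inhibition above the mean over all tested compounds plus 3 SD, cut at about 30% in these data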;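 also: inhibitors block probe labeling of enzyme so polarization drops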
Fam108B counter: mouse Fam108B serine hydrolase inhibitors, primary screen, counter-screen for RBBP9 inhibitor project, biochemical, fluorescence polarization | recombinant Fam108B, FP-Rh probe fluorescence polarization | inhibition, % at 9.51 µM | 0.33% of 300,000 active;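 active = inhibition above the screen mean inhibition plus 3 SD, computed separately per campaign, cut at about 18% in these data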;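 also: inhibitors lower polarization as less probe binds the enzyme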
Fam108b confirm: mouse Fam108b serine hydrolase inhibitors, confirmation, counter-screen for RBBP9 inhibitor project, biochemical, fluorescence polarization, triplicate; inhibition, % at 9.51 µM; shares compounds with Fam108B counter; 44% of 930 active; recombinant Fam108b, FP-Rh probe fluorescence polarization;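 active = inhibition above a limit from the primary screen, the mean over all compounds plus 3 SD, cut at about 19% in these data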;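 also: inhibitors free the probe so polarization falls as inhibition rises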
Fam108b ABPP HTS: inhibition of mouse Fam108b by HTS hits, late-stage follow-up, biochemical, gel-based ABPP, soluble recombinant form | AID 588649, 2011 | inhibition, % at 20 µM | 44% of 260 active | fluorophosphonate probe | shares compounds with Fam108B counter; in the data active = inhibition above about 40%
Numbers stand for hits; . = inactive; / = no result shown.

SMILES	PAFAH1B2 inh	pPAFAH FP inh	PME-1 primary	PAFAH1B3 inh	PAFAH2 inh	Fam108B counter	Fam108b confirm	others
C=CCN([C@@H](CC(C)C)C(=O)OC)S(=O)(=O)N(CC=C)[C@@H](CC(C)C)C(=O)OC	.	.	.	.	.	/	/
O=C(Nc1cccc(Cl)c1)Nc1sccc1-c1nc2ccccc2s1	/	.	.	/	/	27	20
CCOC(=O)c1ccc2c(c1)C1C=CCC1C(C(=O)O)N2 (configuration not stated)	/	83	.	/	/	56	33	Fam108b ABPP HTS=.
COc1ccc(-c2cc(-c3c(O)c(OC)c4occc4c3OC)[nH]n2)cc1OC	.	34	31	.	.	23	.
CN(CCC#N)C(=O)COC(=O)C1c2ccccc2Oc2ccccc21	.	.	.	.	.	.	/
Cc1ccc2c(c1C)NC(C(=O)O)C1CC=CC21 (configuration not stated)	.	65	.	.	44	23	.
Cc1[nH]c2c(C)cccc2c1CCNC(=O)c1ccc2c(c1[N+](=O)[O-])C(=O)c1ccccc1C2=O	.	.	31	40	.	23	30	Fam108b ABPP HTS=60
CN1CCN(C2=C(Cl)C(=O)N(C3CCCCC3)C2=O)CC1	.	.	.	.	.	.	/
O=C(COC(=O)/C=C/c1ccc(F)cc1)NCc1ccc2c(c1)OCO2	.	.	/	.	.	/	/
O=C(Nc1ccc(Oc2ccc(Cl)cc2)c(Cl)c1)c1cc(I)cc(I)c1O	.	.	.	.	.	18	.
CCCc1cc(C(=O)N(C)CC(=O)Nc2ccc(OCC)c(OCC)c2)sc1C	.	.	.	.	.	.	/
CC(OC(=O)Cc1c[nH]c2ccccc12)C(=O)NC1CCCCC1C (configuration not stated)	.	.	.	.	.	/	/
COc1ccc(C2C3=C(CC(C)(C)CC3=O)Nc3c2c(=O)[nH]c(=O)n3Cc2ccccc2)cc1 (configuration not stated)	.	.	.	.	.	21	22
NC(=O)C1CCN(C2=C(Cl)C(=O)c3ccccc3C2=O)CC1	35	.	.	43	47	51	59	Fam108b ABPP HTS=.
Nc1[nH]n(-c2ccccc2)c(=O)c1N=Nc1ccc2ncsc2c1	.	.	36	.	.	20	.
O=C(CSc1ccc(Cl)cc1)Nc1ccccc1Oc1ccccc1	.	.	.	.	.	.	/
Cc1ccccc1Nc1cc2ccccc2c(=O)[nH]1	.	.	.	54	.	21	19
COc1cc(Br)c(C(=O)c2nccc3cc(OC)c(OC)cc23)cc1OC	.	.	.	67	40	63	62	Fam108b ABPP HTS=.
FC(F)(F)c1ccc2c(c1)N1CCCC1CN2 (configuration not stated)	.	.	.	.	.	.	/
C=CC(=O)Nc1cccc(N(C)c2ccnc(Nc3ccc(N4CCN(C)CC4)cc3)n2)c1	.	/	/	.	.	/	/
COc1ccc(-c2csc(NC(=O)Nc3ccccc3)n2)cc1	.	.	48	.	.	45	.
O=C(CSc1ccc(-c2cccnc2)nn1)Nc1ccc(F)cc1	.	.	.	.	.	.	/
COc1ccc(CN2CCNC(=O)C2CC(=O)N(C)CC2CCOCC2)cc1C (configuration not stated)	.	/	/	.	.	/	/
Brc1ccc(C2=Nc3cccc4cccc(c34)N2)o1	.	.	.	.	.	19	.
